BoNT-A LC inh2 – BoNT A light chain protease inhibition; inhibition, % at 10 µM; 360,000 compounds, 0.17% hits; multiplex microsphere protease substrate cleavage, flow cytometry; note: plate controls were buffer without enzyme for full effect and enzyme alone for no effect
Bead autofluor – compound fluorescence in toxin protease inhibitor counterscreen | compound autofluorescence counterscreen, microsphere flow cytometry; hits give high values | AID 624483 | 360,000 compounds, 3.1% hits | fluorescence intensity (no concentration beside the values); in the data active = fluorescence intensity above about 16000; inconclusive = no clear call, values can overlap the other calls
Anthrax LF prot – inhibitors of Bacillus anthracis lethal factor protease; multiplex microsphere protease cleavage assay, LF; AID 588501; inhibition, % at 10 µM; 360,000 compounds, 0.12% hits; note: plate controls were buffer without enzyme for full effect and enzyme alone for no effect
BoNT-F LC inh – inhibitors of Botulinum neurotoxin F light chain protease; Multiplex microsphere protease cleavage assay, flow cytometry; inhibition, % at 10 µM; 360,000 compounds, 0.22% hits; AID 588497; in the data active = inhibition above about 35%, passing the limit was not always enough; inconclusive = no clear call, values can overlap the other calls; note: plate controls were buffer without enzyme for full effect and enzyme alone for no effect
MazEF act – MazEF (E. coli) toxin RNase activation; FAM/BHQ RNA-DNA oligo cleavage fluorescence, 5 h; AID 504720; 350,000 compounds, 0.32% hits; activation, % at 20 µM; in the data active = activation above about 50%
Target sequence (P0AE70 whole entry, looked up): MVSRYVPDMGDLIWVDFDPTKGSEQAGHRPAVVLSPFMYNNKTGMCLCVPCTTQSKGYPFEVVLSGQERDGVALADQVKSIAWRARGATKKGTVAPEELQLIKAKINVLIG
DUSP3 inh – DUSP3 (human) phosphatase inhibition; inhibition, % at 13.3 µM; 290,000 compounds, 0.52% hits; P51452; recombinant VHR phosphatase, pNPP absorbance; in the data active = inhibition above about 50%
Target sequence (P51452 whole entry, looked up): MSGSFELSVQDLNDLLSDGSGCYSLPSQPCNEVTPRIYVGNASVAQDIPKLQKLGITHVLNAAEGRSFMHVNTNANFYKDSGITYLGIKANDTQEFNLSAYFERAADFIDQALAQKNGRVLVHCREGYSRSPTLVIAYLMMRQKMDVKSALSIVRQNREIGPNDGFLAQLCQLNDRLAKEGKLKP
Active calls of the source: *; i = inactive; ? = inconclusive; . = no result shown. This is a sample that favours compounds with a hit; in the whole collection about 4.1% have one here. Cut-off read from the data, not from the text of the source, unless noted: active = inhibition above about 30%; inconclusive = no clear call, values can overlap the other calls; inactive = below that.

SMILES	BoNT-A LC inh2	Bead autofluor	Anthrax LF prot	BoNT-F LC inh	MazEF act	DUSP3 inh
COc1ccc(CNC(=O)CN(c2ccc(C)cc2)S(=O)(=O)c2c(C)nn(C)c2C)cc1	0	5589	-2	5	3	6
COc1ccccc1CNC(=O)C1CCN(Cc2nc(-c3cccc(Cl)c3)oc2C)CC1	0	7001	-6	-4	-4	17
CCC1(C)OC(c2ccccc2)=C/C(=C/C=C2C(=O)NC(=O)NC2=O)O1 (stereo not drawn)	-1	3468	-2	-8	67*	-6
CC(=O)c1c(C(C)=O)c(C)n(-c2ccc(C)c(NC(=O)c3ccccc3Cl)c2)c1C	0	16183*	-4	0	1	22
Cc1ccc(OCCNc2ccc(S(=O)(=O)N3CCCC3)cn2)cc1	-4	7214	?	-7	3	.
CC(C)(C)S(=O)(=O)c1cnc(N2CCCCC2)nc1N	0	5940	4	-3	4	-18
CCc1c(C)c2cc(Cl)c(O)c(CN(C)C)c2oc1=O	?	17210*	1	-7	2	13
COc1ccc(C(=O)Nc2ccc(OCC(=O)N3CCOCC3)cc2)c(OC)c1OC	-3	6747	?	-1	10	57*
Cc1ccc(NC(=O)CCS(=O)(=O)c2cc3[nH]c(=O)c(=O)[nH]c3cc2C)cc1	2	6009	2	1	2	-22
CCOc1ccccc1N1CCN(C(=O)C2c3ccccc3Oc3ccccc32)CC1	0	3361	-2	-1	1	50*
O=C(CCc1ccc(S(=O)(=O)NCCc2ccccc2)cc1)N1CCN(Cc2ccc3c(c2)OCO3)CC1	1	21187*	-5	0	.	33
CC(Oc1ccccc1)c1ccnn1S(=O)(=O)c1ccccc1 (stereo not drawn)	1	4105	-4	8	3	21
Cc1ccc(CSc2nnc(-c3ccncc3)n2C)cc1	2	3032	2	9	0	36
COc1ccc(OCc2nnc(SCC(N)=O)n2N)cc1	0	2892	6	4	22	10
CCOC(=O)c1cnn(-c2c(Cc3ccccc3)c(C)nc3c(-c4ccccc4)c(C)nn23)c1N	4	22024*	0	4	-5	6
CCN(CC)C(=O)CSCc1cnn(-c2ccccc2)c1-n1cccc1	?	22480*	-7	-4	-4	-11
COc1ccccc1N1CCN(S(=O)(=O)CCNC(=O)C2CCCC2)CC1	.	.	.	.	-11	.
Cc1cc(C)cc(NC(=O)CN2CCN(c3ncccn3)CC2)c1	2	22652*	0	5	-1	-12
CCOC(=O)/C(=C/C=C1\Sc2cc(OCC)c(OCC)cc2N1CC)C(C)=O	13	23889*	20	44*	i	12
O=C(COC(=O)CNC(=O)c1ccccc1)NCCc1ccccc1	0	2560	0	-5	7	12
Cc1cc(O)c(C(C)C)cc1NC1=NS(=O)(=O)c2ccccc21	-1	16315*	-2	-3	9	3
Cc1ccc(C)c(NC(=O)CCC(=O)N/N=C/c2ccc[nH]2)c1	-1	21086*	-1	-3	11	28
Cc1ccsc1C(=O)N1CCC1(C)C(=O)Nc1ccc2c(c1)OCCO2 (stereo not drawn)	0	3559	-6	-1	.	.
CCOC(=O)c1c(C)[nH]c(C)c1C(=O)CSc1nc2ccccc2n1CC	0	2463	0	-6	1	55*
COc1ccc(NC(=O)C2CCCN2S(=O)(=O)c2ccc(C)cc2)cc1 (stereo not drawn)	-4	17367*	0	-2	7	35
SMILES	BoNT-A LC inh2	Bead autofluor	Anthrax LF prot	BoNT-F LC inh	MazEF act	DUSP3 inh
O=C1C(=Cc2ccc(F)cc2)CCc2ccccc21	-1	4417	2	-8	.	.
Clc1ccccc1-c1nnc2sc(-c3ccccn3)nn12	?	21229*	-2	2	-6	-3
CN(CCc1ccccn1)Cc1ccc(Cl)cc1Cl	-4	24561*	0	-3	6	31
Cc1ccccc1NC(=O)c1csc2c1CCCC2	-3	20804*	-4	-4	0	-8
COc1cc(SC)ccc1C(=O)N1CCN(c2ccccc2OC)CC1	0	4787	3	-1	2	36
Cn1cncc1C#Cc1ccc2cc(C3(O)CCCCC3)oc(=O)c2c1	0	3290	-1	1	76*	.
CCCOc1cc2c(C#N)c(N3CCCC3)nc(N)c2c(N)n1	0	2902	-4	-8	63*	.
COc1cccc(-c2cc(C(=O)NCCc3ccccc3)no2)c1	7	21462*	0	8	-5	-14
Nc1cccc(CCc2ccncc2)c1	?	4148	4	?	5	58*
Cc1cccc(C)c1OCC(=O)NCc1nnc(SCC(=O)NC2CCCCC2)n1C	?	22773*	-5	-5	4	23
C=CCNc1nnc(SCC(=O)N2CCC(C(N)=O)CC2)s1	0	5823	-5	-5	-1	.
COc1ccc(CCNC(=O)CSc2nnc(CNc3ccc(Cl)cc3)o2)cc1OC	-1	21392*	0	0	-4	13
O=C(c1ccc(NS(=O)(=O)c2ccc3[nH]c(=O)[nH]c3c2)cc1)N1CCN(c2ccccc2)CC1	0	3918	-12	0	12	.
N#Cc1nc(COc2ccc(Br)cc2)oc1NCCN1CCOCC1	-2	23449*	0	-2	-10	14
Cc1c(Cl)ccc2c1NC(=O)[C@]21N[C@@H](Cc2ccccc2)[C@H]2C(=O)N(c3ccc(F)cc3)C(=O)[C@H]21	?	23930*	-2	-1	-11	3
COc1ccc(S(=O)(=O)Nc2cccc(C)c2C)c2cccnc12	-1	3427	-2	9	-21	6
COc1cccc(C(=O)Nc2cccc3ccccc23)c1	-1	3063	0	-16	2	17
CN(N=Nc1nc[nH]c1C(N)=O)C1CCCCC1	2	4119	-6	-8	.	.
CN(C(=O)COn1nnc2ccc(Cl)cc21)C1CCS(=O)(=O)C1 (stereo not drawn)	.	.	.	.	0	.
Fc1ccc(Nc2ccnc(Nc3ccc(F)cc3)n2)cc1	0	2166	-2	4	9	-2
CCCCN1CC(=O)N2[C@@H]3c4cc(Br)ccc4OC[C@@H]3[C@H](C(=O)OCC)[C@]2(C)C1=O	0	2947	0	6	62*	.
CC(=O)/C(=N/Nc1ccccc1)N1CCOCC1	2	22407*	-2	3	-6	6
COC(=O)c1ccc(NC(=O)Cc2ccccc2)cc1	0	9743	12	-3	3	18
CCOC(=O)N1CCN(C(=O)c2cn(CC(C)C)c(=O)c3c2c2ccccc2n3C)CC1	0	9732	0	6	-1	21
O=C(c1cc2c(s1)CCCC2)N1CCC2(CC1)OCCO2	?	23757*	0	0	1	2

Bioassay records as filed in PubChem.
